# Screening results (PubChem BioAssay)
# Compounds with a hit are over-represented: about 5.9% of the library has one in this group of screens.
# HepG2 tox – kills HepG2 cells in TGF-b inhibitor counter-screen; Potency, µM (top dose mostly 46.1 µM), for inactives: top-dose activity change, negative = cytotoxicity, actives largely listed as cytotoxic; 0.76% of 410,000 active; HepG2 CAGA-GFP viability, ATP luminescence, 18 h; AID 588856
#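 HepG2 CAGA-GFP cells (1000/well, DMEM with 1% FBS) received compound, then TGF-beta at 500 pg/mL final, and were incubated 18 hours at 37 degrees C. Viability was read by CellTiter-Glo luminescence. Media-only wells were set as complete cell-killing and DMSO as no toxicity.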
# ATXN viability – cell viability loss in ATXN counter-screen; S2 cells (HEK-293 line with an ATXN2-luciferase reporter) viability, CellTiter-Fluor protease fluorescence, 24 h; Potency, µM (highest dose often 56.7 µM), hits mostly cytotoxic; 0.49% of 400,000 active; further: nearly all actives have a fitted effect of over 40% in size
# TGFb SMAD3 inh – inhibitors of TGF-b signaling | Potency, µM (top dose mostly 46.1 µM), inactives show top-dose activity, negative = inhibition, actives largely listed as inhibitors | 1.2% of 410,000 active | HepG2 CAGA-GFP TGF-b/SMAD3 reporter, GFP fluorescence, 18 h; TGF-beta stimulated, 500 pg/mL final; further: on the % scale 0 is the no-effect control and ±100 the full control effect; nearly all actives have a fitted effect of over 65% in size
#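 Inhibition of TGF-beta-driven CAGA-GFP reporter expression in HEPG2 cells is measured by cellular GFP fluorescence after 18 h stimulation with 500 pg/mL recombinant TGF-beta in 1% FBS medium at 37 degrees C.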
# KB-3-1 cytotox – KB-3-1 parental cell cytotoxicity | 1.4% of 400,000 active | Potency, µM (series often up to 46.1 µM), most hits filed as cytotoxic | KB-3-1 viability, CellTiter-Glo ATP luminescence, 72 h | AID 1347075; further: on the % scale 0 is the no-effect control and ±100 the full control effect; nearly all actives have a fitted effect of over 60% in size
#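 KB-3-1 parental drug-naive adenocarcinoma cells in DMEM/10% FBS, incubated 72 h at 37 C with pin-transferred compounds across a concentration series. Viability by CellTiter-Glo luminescence; concentration-response curves fitted after normalization.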
# ATXN2 expr inh – reduces ATXN2 reporter expression in HEK-293 cells | Potency, µM (series often up to 57 µM), without a hit: top-dose activity change, negative = inhibition, actives largely listed as inhibitors | HEK-293 ATXN2-luciferase reporter, luminescence, 24 h | 0.72% of 360,000 active; further: on the % scale 0 is the no-effect control and ±100 the full control effect; nearly all actives have a fitted effect of over 55% in size
#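 ATXN2-luciferase reporter cells (luciferase flanked by upstream and downstream ATXN2 gene portions) were treated 24 h at 37 °C with compounds at up to 57 uM. SteadyGlo luminescence gave expression; GF-AFC fluorescence gave viability.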
# KB-V1 cytotox – KB-V1 MDR subline cytotoxicity | KB-V1 MDR cells viability, CellTiter-Glo, 72 h | Potency, µM (highest dose often 46.1 µM), usual class: cytotoxic | 3.4% of 400,000 active; further: on the % scale 0 is the no-effect control and ±100 the full control effect; nearly all actives have a fitted effect of over 60% in size
#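 KB-V1, DMEM (no phenol red) + 10% FBS; cpd pin-transferred, titration series; 72 h, 37 degrees C; CellTiter-Glo, luminescence. Data normalized, curve-fit.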
# The depositor's hits bear a star; i = inactive; u = inconclusive; x = no result given; ! = not active in a repeat. The call rests on the fitted dose curve; in most records, active means well fitted curve in the direction sought with a large enough effect; inconclusive means small, poorly fitted or top-dose-only effect, or another doubt; inactive means no such curve, though single readings can be large; an effect the other way counts as inactive or inconclusive. Potency means the concentration at half of the fitted maximal effect.
SMILES,HepG2 tox,ATXN viability,TGFb SMAD3 inh,KB-3-1 cytotox,ATXN2 expr inh,KB-V1 cytotox
Cc1cccc(N2CCN(C(=O)Cc3ccc(-n4c(=O)[nH]c5ccsc5c4=O)cc3)CC2)c1C,-28%,i,-39%,i,-12%,15µM*
CCOC(=O)c1cnc(-n2nc(C)cc2C)nc1NC(C)c1ccccc1 (stereo not given),-8%,u,-4%,u,u,1µM*
Cc1ccc(C)c(NC(=O)COC(=O)CC2c3ccccc3CCN2S(=O)(=O)c2ccc(F)cc2)c1 (stereo not given),-38%,i,-18%,i,-23%,21µM*
COC(=O)c1sc2ccccc2c1-n1cccc1C(=O)C(=O)Nc1ccc(F)cc1,8%,i,u,i,1%,i
CCCC(=O)N(CCN(C(=O)CCC)c1ccccc1)c1ccccc1,-18%,i,-15%,i,-4%,10µM*
COc1cccc(C2=CC(c3cc(OC)ccc3OC)n3nnnc3N2)c1 (stereo not given),-2%,i,u,6.5µM*,-27%,16µM*
CCC(Sc1nnc(C)n2c1cc1occc12)C(=O)Nc1ccccc1OC (stereo not given),7%,x,0%,i,x,i
CCOC(=O)c1ccc2ncc(C(=O)OCC)c(NCCN(C)C)c2c1,-6%,i,2%,i,3%,i
COC(=O)c1c(NC(NC(=O)CC(C)C)C(Cl)(Cl)Cl)sc2c1CCC2 (stereo not given),-4%,i,u,i,-15%,18µM*
S=C(NCc1cccs1)Nc1cc(Cl)cc(Cl)c1,-48%,u,22µM*,u,u,u
CC(C)CNc1nc(N)c([N+](=O)[O-])c(N2CCCCCC2)n1,-142%,i,u,18µM*,-12%,9.2µM*
N#Cc1cnn2c(-c3ccc(Cl)cc3Cl)ccnc12,-7%,i,13%,i,-26%,16µM*
Cc1nc(-c2ccccn2)sc1C(=O)Nc1ccc(Cl)c(Cl)c1,-34%,i,-19%,i,40%,18µM*
CCc1ccccc1NC(=O)c1ccc2c(c1)N(Cc1cccc(Cl)c1)C(=O)c1ccccc1S2(=O)=O,-4%,i,2%,i,7%,i
COc1cc(NC(=O)c2ccccn2)cc(OC)c1OC,6%,i,5%,i,x,i
O=S(=O)(c1ccccc1C(F)(F)F)N1CCC(n2cnc3ccccc32)CC1,-24%,i,-20%,i,-11%,9.2µM*
COCCn1c(C)cc(O)c(C(c2ccccc2OC)N2CCCCC2)c1=O (stereo not given),1%,x,3%,i,x,i
Cc1ccc(OCc2ccc(C(=O)N3CCOCC3)cc2)cc1C,-11%,i,-6%,i,5%,18µM*
CN(C)CCNC(=O)c1ccc2c(=O)n(Cc3ccc(Cl)cc3)c(=S)[nH]c2c1,-77%,i,u,i,-22%,i
C[C@]1(CO)CN(c2cc(C(=O)Nc3ccc4c(c3)-c3c(c(C(N)=O)nn3-c3ccc(F)cc3)CC4)c(Cl)cn2)C[C@@]1(C)CO,x,x,x,x,8.6µM*,x
COc1cccc(-c2ncn(CCc3ccccc3OC)c2C(C)C)c1,x,11µM*,x,u,u,12µM*
CC(C)c1ccc(NC(=O)Cn2nnc(C(=O)NCc3ccc(Cl)cc3)c2N)cc1,6%,x,-18%,x,x,x
CCc1ccccc1NC(=O)CSc1ncc(S(=O)(=O)c2ccccc2)c(N)n1,-20%,i,-12%,i,-7%,i
CCCCc1oc2ccccc2c1C(=O)c1cc(I)c(OCCN(CC)CC)c(I)c1,-35%,x,21%,i,28µM*!,i
Cc1[nH]c2ccc(-c3nnc(SCC(=O)c4ccccc4F)o3)cc2c1C,-26%,i,-11%,i,15%,21µM*
SMILES,HepG2 tox,ATXN viability,TGFb SMAD3 inh,KB-3-1 cytotox,ATXN2 expr inh,KB-V1 cytotox
COc1ccc(C2C3C=CCC(c4cccc(-c5ccc(N(C)C)cc5)c4)C3C(=O)N2Cc2ccccc2)cc1Cl (stereo not given),10%,x,-1%,x,x,x
COc1ccc(C(=O)N2CCN(c3nc4c(C)c(Cl)ccc4s3)CC2)c(OC)c1,11µM*,i,u,i,-10%,i
COc1cc(/C=N/Nc2nc(Nc3ccccc3)nc(-n3nc(C)cc3C)n2)cc(OC)c1OC,-29%,u,u,u,-21%,7.3µM*
COc1ccc(/C=C2/CC/C(=C\c3ccc(OC)c(OC)c3OC)C2=O)c(OC)c1OC,17%,i,7%,i,-27%,2.1µM*
Cc1ccc(C(=O)NCc2ccccc2)cc1Br,-22%,i,-17%,i,23%,18µM*
COc1ccc(OC)c(NC(=O)C(CC(C)C)NC(=O)C2CCCCC2)c1 (stereo not given),-10%,i,-2%,i,u,i
CC(C)(C)OC(=O)N[C@H]1CCCCCC=C[C@@H]2C[C@@]2(C(=O)NS(=O)(=O)C2CC2)NC(=O)[C@@H]2C[C@@H](OC(=O)N3Cc4cccc(F)c4C3)CN2C1=O,x,x,x,x,2%,x
O=C(NCc1ccccc1)c1ccc2c(c1)N(Cc1ccc(F)cc1)CCS2,-1%,i,11%,u,1%,i
COc1ccc2c(=O)c(-c3ccccc3C)c(C)oc2c1,-33%,i,4%,i,24%,i
O=C(NC1CCCC1)c1cn(C2CCN(Cc3cccc4cccnc34)CC2)nn1,x,i,x,x,x,x
COc1ccc(S(=O)(=O)NCc2ccc3c(c2)CCN3C(C)=O)cc1OC,-23%,x,-18%,x,x,x
Cc1ccc(-c2nnc(SCC(=O)Nc3ccccc3N3CCOCC3)o2)cc1,-3%,i,0%,i,-12%,13µM*
O=C(N/N=C/c1ccc([N+](=O)[O-])o1)c1ccncc1,i,i,u,i,u,i
Cc1ccc(OCc2cc(=O)n3cc(C)sc3n2)c(NC(=O)c2ccco2)c1,-17%,x,-10%,x,x,x
CCOc1cccc(C(=O)N(Cc2ccc(F)cc2)Cc2ccco2)c1,-23%,x,-3%,x,x,x
CN1CCN(C2=Cc3cc(Cl)ccc3Sc3cc(F)ccc32)CC1,-87%,u,u,u,u,18µM*
CN(C)S(=O)(=O)N1CCC(Oc2cccc(C(=O)NC3CCCCCC3)c2)CC1,-30%,i,-10%,i,-30%,1.3µM*
